# In ChEMBL document CHEMBL3988442, “University of Dundee, Small-Polar-MMV Screening Library” (2021):
# Key:
# [1] = target: T1, Aspartate--tRNA(Asp/Asn) ligase (Mycobacterium tuberculosis (strain ATCC 25618 / H37Rv)) (UniProt P9WFW3); assay: Assay for Asp RNA synthetase-1 from Mycobacterium tuberculosis; assay type: functional; set-up: scale not given: direction of the effect not stated beside the values; details: 30 µM; note: in the data most compounds retested in dose-response had high values
# T1 sequence (whole entry): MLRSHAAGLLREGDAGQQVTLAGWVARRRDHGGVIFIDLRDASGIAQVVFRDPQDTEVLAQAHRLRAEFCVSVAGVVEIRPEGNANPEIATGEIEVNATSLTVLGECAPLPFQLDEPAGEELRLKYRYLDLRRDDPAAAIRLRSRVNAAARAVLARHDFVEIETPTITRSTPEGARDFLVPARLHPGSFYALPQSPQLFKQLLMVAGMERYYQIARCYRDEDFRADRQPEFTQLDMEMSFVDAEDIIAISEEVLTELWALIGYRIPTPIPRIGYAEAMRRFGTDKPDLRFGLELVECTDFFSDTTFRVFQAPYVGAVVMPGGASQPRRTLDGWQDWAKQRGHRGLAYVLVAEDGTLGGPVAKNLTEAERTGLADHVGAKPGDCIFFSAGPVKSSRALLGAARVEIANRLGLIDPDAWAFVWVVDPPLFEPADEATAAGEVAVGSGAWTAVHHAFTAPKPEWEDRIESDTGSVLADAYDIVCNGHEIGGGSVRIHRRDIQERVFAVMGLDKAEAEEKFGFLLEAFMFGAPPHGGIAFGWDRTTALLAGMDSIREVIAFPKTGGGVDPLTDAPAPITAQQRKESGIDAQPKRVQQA
# [2] = target: Shiga toxin 2 (Escherichia coli O157:H7) (UniProt P09385+P09386); assay: E. coli 0.157:H7 Shiga Toxin SOP - stx2 screening assay; assay type: functional; set-up: scale not given: direction of the effect not stated beside the values; details: 30 µM
SMILES,Percent Effect [1] [%],Percent Effect [2] [%]
Cc1c(O)oc(-c2ccc(Br)cc2)nc1=O,-1.84,-45.4
O=C(NCc1nnc2n1CCC2)N(Cc1ccco1)C1CC1,1.06,-5.54
CC(C)CC1SCC(=O)Nc2c1cnn2-c1ccc(F)cc1 (stereo unspecified),-3.46,0.343
CC(C)c1cnc(CNc2c(F)cccc2-n2cccn2)o1,-0.919,9.22
CN(C(=O)c1cccc(C(=O)NCC(F)(F)F)c1)c1ccccc1,-2.65,-62.9
Cc1cc(C2CCCN(C(=O)c3cnn(C)c3)C2)ccn1 (stereo unspecified),-6.03,-7.91
Cc1cnn(CCNCCCOc2ccccc2)c1,-1.12,-1.37
Cn1cnnc1S(=O)(=O)C1CCN(S(=O)(=O)c2c(Cl)cccc2Cl)CC1,-0.575,0.759
Cc1nc(C)n(CC2CCCN2Cc2cn(-c3ccccc3)nn2)n1 (stereo unspecified),-2.81,-8.85
Cc1cccc(NC(=O)NCCCn2nc3ccccn3c2=O)c1C,3.46,19.3
Cc1c[nH]nc1C1CCN(S(=O)(=O)N(C)C)CC1,2.31,-2.83
O=C(Nc1cccc(CN2CCOC2=O)c1)N1CCSCC1,-4.15,-52.5
O=C(NCCc1ccsc1)Nc1cccnc1N1CCCC1,1.77,-4.75
Cc1noc(CN(Cc2ccc3c(c2)OCO3)C2CCCC2)n1,1.87,30.6
CNC(=O)C1Cn2ccnc2C2(CCN(Cc3cccnc3)CC2)O1 (stereo unspecified),-0.0764,3.87
CN(CCN1CCCCC1)C(=O)c1cc(CN2CCOCC2)on1,5.72,-1.02
Fc1cccc(-c2nc(CN3CCOC(Cn4cccn4)C3)co2)c1 (stereo unspecified),2.49,24.3
CC(C)CN1CCCC2(CCN(C(=O)c3cnccn3)C2)C1 (stereo unspecified),1.03,-7.5
CNC1CCCN(Cc2noc(C3CC3)n2)C1 (stereo unspecified),-0.881,-5.27
CCCc1nc(C(C)(C)NC(=O)C2CC(=O)N(CC3CC3)C2)no1 (stereo unspecified),3.35,20
CN(C)C(=O)CNC(=O)Nc1cccc(Cl)c1SC(F)F,4.9,-5.26
Cc1ccsc1C(=O)N1CC(C(=O)NCC2CC2)C2(CCOCC2)C1 (stereo unspecified),8.9,-7.68
CSCC[C@H](N)C(=O)NCc1cc2n(n1)CCCN(C(=O)C1CCC1)C2,-3.26,2.24
Fc1cccc(-c2nc(CN3CCn4c(nnc4C4CC4)C3)co2)c1,6.1,-39.6
COCCN1CCc2cc(C(=O)NCC3CC3)c(NC(C)C)nc2CC1,7.66,6.55
COc1cccc(CN2CCOC(Cn3nc(C)cc3C)C2)c1 (stereo unspecified),1.48,-0.88
COc1ccc(CCN2CCC(N3CCN(C)C3=O)CC2)cc1,-1.97,0.371
CN(Cc1ccco1)Cc1cncc2c1CCN(c1ncccn1)C2,0.874,-26.7
